Measured values reported in PubChem BioAssay (Tox21).
Inconclusive results are not listed. Calls of active or inactive are those of the source. Unless noted, calls follow the shape of the dose curve; as a rule, active = well fitted curve in the direction sought with a large enough effect in the repeat runs; inconclusive = weak or mixed curves; inactive = no such curve, though single readings can be large; an effect the other way counts as inactive or inconclusive.

Columns and labels:
[1] = qHTS assay to identify small molecule agonists of the hypoxia (HIF-1) signaling pathway - cell viability counter screen (AID 1224844; calls by dose curve; also: nearly all actives have a fitted effect of over 50% in size; also: potency is read from the fitted curve at half-maximal effect); conditions: HRE-bla ME-180 viability, CellTiter-Glo luminescence, 17 h; series mostly up to 76.8 µM
In short: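 HRE-bla ME-180 cells, 2,000/well in 0.5% dialyzed FBS medium, treated 17 h at 37C with compounds. Viability read in the same wells as the bla reporter, by CellTiter-Glo luminescence after 30 min at room temperature.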

[2] = qHTS assay to identify small molecule antagonists of the estrogen related receptor (ERR) signaling pathway from Tox21 library (AID 1224848); conditions: ERR reporter cell line, luciferase antagonist mode, 18 h; series mostly up to 92.4 µM; also: nearly all actives have a fitted effect of over 50% in size; also: potency is read from the fitted curve at half-maximal effect
In short: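 Cells: ERR line, 2,000/well; 6 h preincubation 37 C/5% CO2. Cpd in DMSO via pin tool; 18 h, 37 C. ONE-Glo, 30 min RT, luminescence.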

[3] = qHTS assay to identify small molecule agonists of the estrogen related receptor (ERR) signaling pathway from Tox21 library (AID 1224849; calls by dose curve; also: nearly all actives have a fitted effect of over 15% in size); conditions: ERR reporter cell line, ONE-Glo luciferase, 18 h; at 92.4 µM (top of the series) unless noted
In short: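 ERR reporter cells (NTP line) pre-incubated 6 hours at 37 C, then exposed to compounds for 18 hours at 37 C. ONE-Glo luciferase luminescence was read after 30 minutes at room temperature.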

[4] = qHTS RealTime-Glo MT Cell Viability Assay in HEK293 cells - 32 hour (AID 1224868); conditions: RealTime-Glo luminescence; series mostly up to 76.8 µM; also: nearly all actives have a fitted effect of over 50% in size; also: potency is read from the fitted curve at half-maximal effect
In short: (§1)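 HEK293 cells seeded with NanoLuc/prosubstrate reagent, rested 5 h at 37 C, then dosed and kept at 37 C up to 40 h. Nonlytic real-time luminescence from viable cells read at 0, 8, 16, 24, 32 and 40 h.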

[5] = qHTS RealTime-Glo MT Cell Viability Assay in HepG2 cells - 40 hour (AID 1224870); conditions: RealTime-Glo luminescence; series mostly up to 76.8 µM; also: nearly all actives have a fitted effect of over 50% in size; also: potency is read from the fitted curve at half-maximal effect
In short: (§2)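 HepG2 cells mixed with RealTime-Glo MT reagents (NanoLuc plus cell-permeant prosubstrate) were seeded at 600 cells/well, incubated 5 h at 37 C/5% CO2, then pinned with compounds in DMSO; nonlytic luminescence tracked viability during 40 h treatment.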

[6] = qHTS RealTime-Glo MT Cell Viability Assay in HEK293 cells - 16 hour (AID 1224872); conditions: RealTime-Glo luminescence; series mostly up to 76.8 µM; also: nearly all actives have a fitted effect of over 50% in size; also: potency is read from the fitted curve at half-maximal effect
In short: as §1

[7] = qHTS RealTime-Glo MT Cell Viability Assay in HEK293 cells - 40 hour (AID 1224874); conditions: RealTime-Glo luminescence; max response: stronger effect = lower value; also: nearly all actives have a fitted effect of over 50% in size; also: potency is read from the fitted curve at half-maximal effect
In short: (§3)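 600 cells/well were plated with the nonlytic NanoLuc/prosubstrate reagent, pre-incubated 5 h, then given 23 nL of compound in DMSO. Incubation at 37 C for 40 h, with luminescence from viable-cell-reduced substrate read repeatedly from 0 h.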

[8] = A CellTox Green Cytotoxicity Assay to monitor cytotoxicity in HEK293 cells - 24 hour (AID 1224875); conditions: CellTox Green fluorescence; series mostly up to 76.8 µM; also: nearly all actives have a fitted effect of over 45% in size; also: potency is read from the fitted curve at half-maximal effect
In short: (§4)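 HEK293 cells, 600/well, were preincubated 5 hours and then exposed to compounds at 37 C for up to 40 hours. A cell-impermeant cyanine dye staining dead-cell DNA was read by fluorescence at 0, 8, 16, 24, 32 and 40 h time points.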

[9] = qHTS assay to identify small molecule agonists of H2AX (AID 1224845; active = well fitted activation curve with a large enough effect in the signal ratio in the repeat runs, not every such curve was filed as active; the % refers to the signal ratio; also: potency is read from the fitted curve at half-maximal effect); conditions: CHO-K1 phospho-H2AX Ser139 HTRF, 3 h; series mostly up to 154 µM
In short: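 Wild-type CHO-K1 cells plated overnight, then exposed 3 hr at 37C to compounds at 15 concentrations (0.76% DMSO). Lysed, then HTRF anti-pH2AX(S139)-cryptate/anti-H2AX-d2 detection after 24 hr at room temperature; emissions 665 and 620 nm.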

[10] = qHTS assay to identify small molecule agonists of the hypoxia (HIF-1) signaling pathway (AID 1224846; active = well fitted activation curve with a large enough effect in the signal ratio in the repeat runs, not every such curve was filed as active; the % refers to the signal ratio); conditions: HRE-bla ME-180 cells, beta-lactamase ratio, 17 h; series mostly up to 76.8 µM
In short: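 HRE-bla ME-180 beta-lactamase reporter cells in medium with 0.5% dialyzed FBS, pre-incubated 5 h then exposed to compounds 17 h at 37C, 5% CO2; reporter induction read with CCF4-AM FRET substrate.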

[11] = qHTS assay to identify small molecule agonists of H2AX - cell viability counter screen (AID 1224847; calls by dose curve; also: nearly all actives have a fitted effect of over 30% in size; also: potency is read from the fitted curve at half-maximal effect); conditions: CHO-K1 viability, CellTiter-Glo luminescence, 3 h; series mostly up to 154 µM
In short: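 Viability of CHO-K1 (wild type) cells after 3 hr compound exposure was measured by CellTiter-Glo luminescence.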

[12] = qHTS RealTime-Glo MT Cell Viability Assay in HepG2 cells - 24 hour (AID 1224867); conditions: RealTime-Glo luminescence; series mostly up to 76.8 µM; also: nearly all actives have a fitted effect of over 50% in size; also: potency is read from the fitted curve at half-maximal effect
In short: (§5)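 HepG2 cells (600/well) were dispensed with RealTime-Glo reagents, incubated 5 h at 37 °C, then treated with compounds in DMSO for up to 40 h. Nonlytic NanoLuc luminescence reflecting viable cells was read at each stated time point.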

[13] = qHTS RealTime-Glo MT Cell Viability Assay in HepG2 cells - 8 hour (AID 1224873); conditions: RealTime-Glo luminescence; series mostly up to 76.8 µM; also: nearly all actives have a fitted effect of over 55% in size; also: potency is read from the fitted curve at half-maximal effect
In short: as §2

[14] = A CellTox Green Cytotoxicity Assay to monitor cytotoxicity in HepG2 cells - 16 hour (AID 1224876); conditions: CellTox Green fluorescence; series mostly up to 76.8 µM; also: nearly all actives have a fitted effect of over 45% in size; also: potency is read from the fitted curve at half-maximal effect
In short: (§6)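 HepG2 cells, 600/well, preincubated 5 h with CellTox Green dye, then exposed to Tox21 compounds in DMSO at 37 C for up to 40 h. Dead-cell DNA fluorescence read at the indicated time point.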

[15] = qHTS RealTime-Glo MT Cell Viability Assay in HepG2 cells - 32 hour (AID 1224877); conditions: RealTime-Glo luminescence; series mostly up to 76.8 µM; also: nearly all actives have a fitted effect of over 55% in size; also: potency is read from the fitted curve at half-maximal effect
In short: as §5

[16] = A CellTox Green Cytotoxicity Assay to monitor cytotoxicity in HepG2 cells - 24 hour (AID 1224878); conditions: CellTox Green fluorescence; series mostly up to 76.8 µM; also: nearly all actives have a fitted effect of over 45% in size; also: potency is read from the fitted curve at half-maximal effect
In short: as §6

[17] = A CellTox Green Cytotoxicity Assay to monitor cytotoxicity in HepG2 cells - 40 hour (AID 1224879); conditions: CellTox Green fluorescence; series mostly up to 76.8 µM; also: nearly all actives have a fitted effect of over 40% in size; also: potency is read from the fitted curve at half-maximal effect
In short: as §6

[18] = A CellTox Green Cytotoxicity Assay to monitor cytotoxicity in HEK293 cells - 0 hour (AID 1224869); conditions: CellTox Green fluorescence; series mostly up to 76.8 µM; also: nearly all actives have a fitted effect of over 50% in size
In short: as §4

[19] = qHTS RealTime-Glo MT Cell Viability Assay in HEK293 cells - 0 hour (AID 1224880); conditions: RealTime-Glo luminescence; series mostly up to 76.8 µM; also: top concentration of the series differs between compounds; nearly all actives have a fitted effect of over 45% in size
In short: as §3

[20] = A CellTox Green Cytotoxicity Assay to monitor cytotoxicity in HEK293 cells - 40 hour (AID 1224871); conditions: CellTox Green fluorescence; series mostly up to 76.8 µM; also: nearly all actives have a fitted effect of over 45% in size; also: potency is read from the fitted curve at half-maximal effect
In short: as §4
% is scaled to controls: 0 for no effect and ±100 for the full control effect.

Cc1cc(C(C)(C)c2cc(C)c(O)c(C)c2)cc(C)c1O
inactive: Potency [1] | activity change, positive = activation [3] -83.8% | Potency [5] | Potency [8]
active: Potency [2] 26.4 µM | Potency [4] 18.9 µM | Potency [6] 23.7 µM | Potency [7] 18.9 µM

CC(Cl)CN(C)C (stereo unspecified)
inactive: Potency [9] | outcome [10] | Potency [11] | Potency [12] | Potency [5] | Potency [13] | Potency [14] | Potency [15] | Potency [16] | Potency [17]

Clc1ccc(C(Cl)(Cl)Cl)c(Cl)c1
inactive: Potency [9] | Potency [11] | activity change, positive = activation [3] -45.2% | Potency [12] | Potency [18] | Potency [5] | Potency [13] | Potency [14] | Potency [15] | Potency [19]
active: Potency [2] 61.6 µM

CCCCCCCCCCCCCC[P+](CCCCCC)(CCCCCC)CCCCCC (tested in a mixture with another compound)
inactive: Potency [18] | Potency [19]
active: Potency [9] 17.9 µM | Potency [11] 5.05 µM | Potency [12] 30.9 µM | Potency [5] 24.6 µM | Potency [20] 13.8 µM | Potency [6] 13.8 µM | Potency [13] 49 µM | Potency [7] 3.47 µM | Potency [8] 13.8 µM | Potency [14] 38.9 µM | Potency [15] 24.6 µM | Potency [16] 24.6 µM | Potency [17] 24.6 µM

Oc1ccc(C(=C(Cl)Cl)c2ccc(O)cc2)cc1
inactive: Potency [9] | activity change, positive = activation [3] -44.3% | Potency [12] | Potency [5] | Potency [20] | Potency [13] | Potency [8] | Potency [14] | Potency [15] | Potency [17] | Potency [19]
active: Potency [2] 34.3 µM | Potency [4] 43.6 µM | Potency [6] 43.6 µM | Potency [7] 43.6 µM

O=[N+]([O-])c1cc([N+](=O)[O-])c2ccccc2c1
inactive: Potency [9] | outcome [10] | Potency [11] | activity change, positive = activation [3] -17.9% | Potency [4] | Potency [6] | max response [7] 4.65% | Potency [14] | Potency [17] | Potency [19]

S=C(SSC(=S)N1CCCCC1)N1CCCCC1
active: Potency [1] 0.338 µM | Potency [2] 0.473 µM | Potency [20] 0.151 µM | Potency [6] 16.9 µM | Potency [13] 26.8 µM | Potency [15] 0.213 µM | Potency [17] 0.169 µM
inactive: activity change, positive = activation [3] -70.7% [at 42.5 µM] | Potency [8] | Potency [19]

Cc1cc(C(F)(C(F)(F)F)C(F)(F)F)ccc1NC(=O)c1cccc(I)c1C(=O)NC(C)(C)CS(C)(=O)=O
inactive: Potency [9] | outcome [10] | activity change, positive = activation [3] -22.4% [at 42.5 µM] | Potency [12] | Potency [18] | Potency [5] | Potency [20] | Potency [6] | Potency [13] | Potency [8] | Potency [15] | Potency [16] | Potency [17] | Potency [19]

CC(=[OH+])/C=C(/C)[O-].CC(=[OH+])/C=C(\C)[O-].CC(=[OH+])/C=C(\C)[O-].[Fe]
inactive: Potency [9] | Potency [11] | Potency [12] | Potency [4] | Potency [5] | Potency [20] | Potency [6] | Potency [13] | max response [7] 5.66% | Potency [8] | Potency [14] | Potency [15] | Potency [16] | Potency [17]

C=CC(=O)OCC(COC(=O)C=C)(COC(=O)C=C)COC(=O)C=C
active: Potency [1] 6.92 µM | Potency [2] 13.7 µM | Potency [12] 6.16 µM | Potency [5] 5.49 µM | Potency [20] 19.5 µM | Potency [6] 3.89 µM | Potency [7] 3.89 µM | Potency [15] 5.49 µM | Potency [16] 49 µM | Potency [17] 21.9 µM
inactive: activity change, positive = activation [3] -79.4% | Potency [18] | Potency [14] | Potency [19]

O=C(Nc1ccc2[nH]ccc2c1)c1cc2cc(F)ccc2n1Cc1cccc(F)c1
active: Potency [1] 43.6 µM | Potency [2] 6.11 µM
inactive: activity change, positive = activation [3] -52.2% | Potency [4] | Potency [18] | Potency [20] | Potency [6] | Potency [8] | Potency [14] | Potency [16] | Potency [17] | Potency [19]

CC1(c2ccc(Oc3ccccc3)cc2)OC(=O)N(Nc2ccccc2)C1=O (stereo unspecified)
inactive: activity change, positive = activation [3] -64.5% | Potency [19]
active: Potency [1] 22 µM | Potency [2] 2.45 µM | Potency [12] 49.3 µM | Potency [4] 43.9 µM | Potency [13] 49.3 µM | Potency [7] 49.3 µM | Potency [17] 55.3 µM

CC(C)(COCC1CO1)COCC1CO1 (stereo unspecified)
inactive: Potency [9] | outcome [10] | Potency [11] | Potency [2] | activity change, positive = activation [3] -8.81% | Potency [12] | Potency [4] | Potency [18] | Potency [5] | Potency [20] | Potency [6] | Potency [13] | Potency [8] | Potency [14] | Potency [15] | Potency [16] | Potency [17] | Potency [19]

N#C/C=C/C#N
inactive: Potency [9] | Potency [11] | Potency [12] | Potency [5] | Potency [13] | Potency [8] | Potency [14] | Potency [15] | Potency [16] | Potency [17]

OC(c1ccc(Cl)cc1)(c1ccc(Cl)cc1)C(Cl)(Cl)Cl
inactive: Potency [2] | Potency [12] | Potency [5] | Potency [8] | Potency [14] | Potency [15] | Potency [16] | Potency [17] | Potency [19]
active: Potency [1] 21.9 µM | Potency [20] 49 µM
